Test results published in PMC7862700, “An all-to-all approach to the identification of sequence-specific readers for epigenetic DNA modifications on cytosine”.

How the values were obtained:
Assay in all cases: DAPPL (digital affinity profiling via proximity ligation, sequencing); 10 mM Tris-HCl pH 7.5, 50 mM NaCl, 1 mM DTT, 4% glycerol, room temperature, 30 min; GST-TFs on glutathione beads, 16-mer random dsDNA library, 0.1% formaldehyde crosslink after washing; high values mean tight binding
[1] = target: T1, FEV (Homo sapiens, UniProt Q99581 1-238); settings: protein: recombinant; tags: N-terminal GST; dsDNA, one strand shown
T1 sequence: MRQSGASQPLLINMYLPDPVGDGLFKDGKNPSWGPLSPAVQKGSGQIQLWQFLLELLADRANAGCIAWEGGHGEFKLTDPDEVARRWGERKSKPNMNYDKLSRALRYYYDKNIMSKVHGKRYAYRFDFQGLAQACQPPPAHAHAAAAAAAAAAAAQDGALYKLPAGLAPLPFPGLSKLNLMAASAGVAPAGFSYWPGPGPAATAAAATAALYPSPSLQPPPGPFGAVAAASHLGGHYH
Method in brief: (§1)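 Beads coated with glutathione captured GST-fused human transcription factors that had been expressed in yeast, and the factors were then given DNA barcodes and pooled with a tag-only sample. The pools were incubated with 200 nmole of a random double-stranded 16-mer DNA library in Tris/NaCl/DTT/glycerol buffer for 30 min at room temperature, washed, crosslinked with 0.1% formaldehyde and proximity-ligated with BsaI/T4 ligase at 37 °C for 1 h. PCR amplification and Illumina NextSeq500 sequencing came last. Binding signal is each hexamer's read frequency for a factor divided by its frequency for the tag-only sample.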

[2] = target: ETV5 (Homo sapiens, UniProt P41161 1-510); settings: protein: recombinant; tags: N-terminal GST; dsDNA, one strand shown
ETV5, sequence (P41161 whole entry): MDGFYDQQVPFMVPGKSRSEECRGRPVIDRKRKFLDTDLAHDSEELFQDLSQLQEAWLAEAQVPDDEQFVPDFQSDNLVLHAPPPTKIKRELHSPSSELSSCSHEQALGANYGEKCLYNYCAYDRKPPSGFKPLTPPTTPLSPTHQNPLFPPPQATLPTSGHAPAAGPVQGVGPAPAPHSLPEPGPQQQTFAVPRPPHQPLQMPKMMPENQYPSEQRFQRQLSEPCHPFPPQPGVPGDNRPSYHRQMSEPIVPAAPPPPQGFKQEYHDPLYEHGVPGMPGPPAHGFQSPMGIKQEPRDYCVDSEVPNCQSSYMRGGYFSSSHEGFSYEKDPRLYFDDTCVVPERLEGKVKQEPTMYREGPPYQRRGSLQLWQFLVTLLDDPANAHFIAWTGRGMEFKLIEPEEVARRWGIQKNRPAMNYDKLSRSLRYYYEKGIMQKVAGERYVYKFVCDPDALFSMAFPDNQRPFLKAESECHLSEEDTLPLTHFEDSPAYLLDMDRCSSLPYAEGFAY
Method in brief: as §1

[3] = target: HSF1 (Homo sapiens, UniProt Q00613 1-529); settings: protein: recombinant; tags: N-terminal GST; chain copies: 3; dsDNA, one strand shown
HSF1, sequence (Q00613 whole entry): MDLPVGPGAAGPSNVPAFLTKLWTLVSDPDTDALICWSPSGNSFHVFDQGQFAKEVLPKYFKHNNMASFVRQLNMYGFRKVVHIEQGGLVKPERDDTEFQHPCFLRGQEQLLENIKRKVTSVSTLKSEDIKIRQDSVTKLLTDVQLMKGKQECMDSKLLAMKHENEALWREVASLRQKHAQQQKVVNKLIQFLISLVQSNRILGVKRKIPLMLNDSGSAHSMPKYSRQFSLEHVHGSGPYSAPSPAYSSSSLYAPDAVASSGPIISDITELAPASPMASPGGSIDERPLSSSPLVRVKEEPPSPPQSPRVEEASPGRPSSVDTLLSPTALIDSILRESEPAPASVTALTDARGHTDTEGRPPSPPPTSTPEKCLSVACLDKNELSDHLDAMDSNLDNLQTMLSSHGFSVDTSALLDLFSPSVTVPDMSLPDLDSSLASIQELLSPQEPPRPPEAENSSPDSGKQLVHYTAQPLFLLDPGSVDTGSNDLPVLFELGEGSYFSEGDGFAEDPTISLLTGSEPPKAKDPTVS
Method in brief: as §1

[4] = target: T2, SPIC (Homo sapiens, UniProt Q8N5J4 1-248); settings: protein: recombinant; tags: N-terminal GST; dsDNA, one strand shown
T2 sequence: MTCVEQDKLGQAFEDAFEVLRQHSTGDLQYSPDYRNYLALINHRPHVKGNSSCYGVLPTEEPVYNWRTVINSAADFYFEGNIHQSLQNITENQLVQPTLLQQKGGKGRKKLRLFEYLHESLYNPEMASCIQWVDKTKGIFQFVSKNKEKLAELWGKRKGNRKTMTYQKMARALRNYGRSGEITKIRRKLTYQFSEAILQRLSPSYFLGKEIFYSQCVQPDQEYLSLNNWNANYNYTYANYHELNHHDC
Method in brief: as §1

[5] = target: ELF4 (Homo sapiens, UniProt Q99607 1-663); settings: protein: recombinant; tags: N-terminal GST; dsDNA, one strand shown
ELF4, sequence (Q99607 whole entry): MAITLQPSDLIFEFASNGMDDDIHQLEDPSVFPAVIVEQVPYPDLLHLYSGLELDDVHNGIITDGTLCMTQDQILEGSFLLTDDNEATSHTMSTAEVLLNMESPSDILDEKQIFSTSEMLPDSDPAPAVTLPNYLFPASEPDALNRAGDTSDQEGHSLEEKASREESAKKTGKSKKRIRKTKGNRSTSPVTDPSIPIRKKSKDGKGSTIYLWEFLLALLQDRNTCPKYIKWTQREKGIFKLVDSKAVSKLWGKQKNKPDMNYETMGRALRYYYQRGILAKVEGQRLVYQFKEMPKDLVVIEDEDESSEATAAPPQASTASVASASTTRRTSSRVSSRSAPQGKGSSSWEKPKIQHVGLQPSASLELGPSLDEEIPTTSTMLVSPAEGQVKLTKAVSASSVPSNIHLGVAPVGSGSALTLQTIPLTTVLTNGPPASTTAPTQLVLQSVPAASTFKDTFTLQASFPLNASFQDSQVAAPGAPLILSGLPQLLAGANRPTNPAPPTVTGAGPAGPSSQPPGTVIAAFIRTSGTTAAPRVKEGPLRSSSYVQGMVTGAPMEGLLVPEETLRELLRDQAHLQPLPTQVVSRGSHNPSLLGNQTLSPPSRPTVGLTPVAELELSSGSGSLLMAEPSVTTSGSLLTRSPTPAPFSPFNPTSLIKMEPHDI
Method in brief: as §1

[6] = target: T3, ELK4 (Homo sapiens, UniProt P28324-2 1-405); settings: protein: recombinant; tags: N-terminal GST; dsDNA, one strand shown
T3 sequence: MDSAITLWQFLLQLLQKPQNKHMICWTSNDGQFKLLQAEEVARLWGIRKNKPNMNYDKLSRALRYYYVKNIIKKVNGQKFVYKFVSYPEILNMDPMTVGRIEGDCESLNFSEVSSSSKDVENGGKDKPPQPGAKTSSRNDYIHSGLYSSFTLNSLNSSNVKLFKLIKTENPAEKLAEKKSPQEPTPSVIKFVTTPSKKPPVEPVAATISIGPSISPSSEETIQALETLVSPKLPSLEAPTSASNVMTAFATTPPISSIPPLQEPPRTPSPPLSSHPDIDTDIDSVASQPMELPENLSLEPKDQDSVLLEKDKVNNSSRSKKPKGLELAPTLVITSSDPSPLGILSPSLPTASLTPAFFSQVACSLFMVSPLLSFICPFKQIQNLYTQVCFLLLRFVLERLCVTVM
Method in brief: as §1

[7] = target: T4, ETV2 (Homo sapiens, UniProt O00321 1-342); settings: protein: recombinant; tags: N-terminal GST; dsDNA, one strand shown
T4 sequence: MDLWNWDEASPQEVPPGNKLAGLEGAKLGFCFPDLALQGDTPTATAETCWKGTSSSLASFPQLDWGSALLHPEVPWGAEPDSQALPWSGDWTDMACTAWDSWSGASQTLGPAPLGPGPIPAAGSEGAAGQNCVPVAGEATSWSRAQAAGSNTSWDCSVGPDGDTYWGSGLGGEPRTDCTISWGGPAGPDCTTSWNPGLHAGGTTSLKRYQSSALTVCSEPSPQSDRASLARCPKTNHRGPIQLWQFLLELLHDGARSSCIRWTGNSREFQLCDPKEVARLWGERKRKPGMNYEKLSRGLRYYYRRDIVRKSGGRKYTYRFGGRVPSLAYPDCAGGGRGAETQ
Method in brief: as §1

[8] = target: T5, ELF3 (Homo sapiens, UniProt P78545 1-371); settings: protein: recombinant; tags: N-terminal GST; dsDNA, one strand shown
T5 sequence: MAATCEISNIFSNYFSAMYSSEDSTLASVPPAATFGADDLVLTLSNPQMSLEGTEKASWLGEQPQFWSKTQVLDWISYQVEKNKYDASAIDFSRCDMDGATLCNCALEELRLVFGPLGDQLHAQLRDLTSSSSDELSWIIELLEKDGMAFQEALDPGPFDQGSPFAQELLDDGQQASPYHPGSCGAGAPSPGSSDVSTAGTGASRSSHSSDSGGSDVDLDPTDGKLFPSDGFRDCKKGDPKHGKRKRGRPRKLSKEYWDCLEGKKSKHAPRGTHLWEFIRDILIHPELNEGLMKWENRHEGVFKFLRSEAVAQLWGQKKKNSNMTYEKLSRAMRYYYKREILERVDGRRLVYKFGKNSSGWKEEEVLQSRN
Method in brief: as §1

[9] = target: CRX (Homo sapiens, UniProt O43186 1-299); settings: protein: recombinant; tags: N-terminal GST; dsDNA, one strand shown
CRX, sequence (O43186 whole entry): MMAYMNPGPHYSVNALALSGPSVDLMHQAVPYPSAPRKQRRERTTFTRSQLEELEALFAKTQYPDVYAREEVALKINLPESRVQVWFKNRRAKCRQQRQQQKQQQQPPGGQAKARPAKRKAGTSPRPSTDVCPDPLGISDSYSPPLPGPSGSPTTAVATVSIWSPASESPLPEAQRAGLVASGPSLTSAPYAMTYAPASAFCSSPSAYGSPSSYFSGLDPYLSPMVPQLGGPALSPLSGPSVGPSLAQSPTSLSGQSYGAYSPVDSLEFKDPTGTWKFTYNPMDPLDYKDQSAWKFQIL
Method in brief: as §1

[10] = target: ETV1 (Homo sapiens, UniProt P50549 1-477); settings: protein: recombinant; tags: N-terminal GST; dsDNA, one strand shown
ETV1, sequence (P50549 whole entry): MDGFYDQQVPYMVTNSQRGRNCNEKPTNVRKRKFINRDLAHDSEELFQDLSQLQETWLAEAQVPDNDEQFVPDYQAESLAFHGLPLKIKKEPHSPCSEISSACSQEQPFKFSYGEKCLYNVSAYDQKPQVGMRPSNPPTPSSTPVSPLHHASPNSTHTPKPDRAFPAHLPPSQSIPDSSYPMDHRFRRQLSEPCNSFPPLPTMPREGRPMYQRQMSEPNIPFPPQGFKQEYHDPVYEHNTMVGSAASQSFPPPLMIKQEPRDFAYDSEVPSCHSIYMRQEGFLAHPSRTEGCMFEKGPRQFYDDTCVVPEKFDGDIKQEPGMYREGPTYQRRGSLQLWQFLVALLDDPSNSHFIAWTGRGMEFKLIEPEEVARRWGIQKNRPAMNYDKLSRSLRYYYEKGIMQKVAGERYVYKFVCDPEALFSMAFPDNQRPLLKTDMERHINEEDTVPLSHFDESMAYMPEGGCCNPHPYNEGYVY
Method in brief: as §1

[11] = target: T6, ERF (Homo sapiens, UniProt P50548 1-548); settings: protein: recombinant; tags: N-terminal GST; dsDNA, one strand shown
T6 sequence: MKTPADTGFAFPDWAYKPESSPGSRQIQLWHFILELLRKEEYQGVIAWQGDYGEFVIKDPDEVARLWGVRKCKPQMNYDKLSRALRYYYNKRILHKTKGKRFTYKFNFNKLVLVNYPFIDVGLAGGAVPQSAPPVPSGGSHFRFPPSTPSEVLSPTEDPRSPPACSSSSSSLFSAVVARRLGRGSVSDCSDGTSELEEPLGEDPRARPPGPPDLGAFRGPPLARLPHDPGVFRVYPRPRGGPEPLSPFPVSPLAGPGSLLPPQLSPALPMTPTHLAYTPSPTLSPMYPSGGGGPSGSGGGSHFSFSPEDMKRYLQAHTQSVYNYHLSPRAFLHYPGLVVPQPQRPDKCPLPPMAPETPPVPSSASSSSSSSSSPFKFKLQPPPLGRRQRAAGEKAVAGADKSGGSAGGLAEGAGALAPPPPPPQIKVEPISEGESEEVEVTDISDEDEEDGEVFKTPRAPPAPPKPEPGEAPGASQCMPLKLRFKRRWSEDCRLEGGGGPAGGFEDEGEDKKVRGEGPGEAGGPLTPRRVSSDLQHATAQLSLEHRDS
Method in brief: as §1

[12] = target: T7, ETV3L (Homo sapiens, UniProt Q6ZN32 1-361); settings: protein: recombinant; tags: N-terminal GST; dsDNA, one strand shown
T7 sequence: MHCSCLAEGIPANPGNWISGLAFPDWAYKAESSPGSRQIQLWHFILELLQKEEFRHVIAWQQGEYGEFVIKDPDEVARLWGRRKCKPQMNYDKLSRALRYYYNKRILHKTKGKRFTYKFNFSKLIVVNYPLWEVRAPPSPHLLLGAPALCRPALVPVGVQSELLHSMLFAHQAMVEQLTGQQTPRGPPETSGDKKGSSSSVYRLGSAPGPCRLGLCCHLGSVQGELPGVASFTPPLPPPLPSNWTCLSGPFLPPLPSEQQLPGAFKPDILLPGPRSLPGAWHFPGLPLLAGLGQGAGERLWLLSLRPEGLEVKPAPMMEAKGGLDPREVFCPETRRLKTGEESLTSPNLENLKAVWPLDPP
Method in brief: as §1

[13] = target: T8, ETS2 (Homo sapiens, UniProt P15036 1-469); settings: protein: recombinant; tags: N-terminal GST; dsDNA, one strand shown
T8 sequence: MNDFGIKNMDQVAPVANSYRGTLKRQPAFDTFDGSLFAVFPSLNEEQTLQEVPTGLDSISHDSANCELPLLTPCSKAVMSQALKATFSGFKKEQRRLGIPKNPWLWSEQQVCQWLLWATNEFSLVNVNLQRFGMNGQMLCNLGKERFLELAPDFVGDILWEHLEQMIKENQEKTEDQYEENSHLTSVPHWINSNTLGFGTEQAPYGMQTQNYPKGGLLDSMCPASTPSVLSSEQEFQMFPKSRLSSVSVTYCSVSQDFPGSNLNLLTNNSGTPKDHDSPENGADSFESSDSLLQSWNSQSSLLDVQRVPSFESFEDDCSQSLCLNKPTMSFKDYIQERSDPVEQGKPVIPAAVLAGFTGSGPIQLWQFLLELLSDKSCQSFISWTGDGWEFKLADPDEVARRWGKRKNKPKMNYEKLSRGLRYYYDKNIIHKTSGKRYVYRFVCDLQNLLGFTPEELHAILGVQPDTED
Method in brief: as §1

[14] = target: T9, SPDEF (Homo sapiens, UniProt O95238 1-335); settings: protein: recombinant; tags: N-terminal GST; dsDNA, one strand shown
T9 sequence: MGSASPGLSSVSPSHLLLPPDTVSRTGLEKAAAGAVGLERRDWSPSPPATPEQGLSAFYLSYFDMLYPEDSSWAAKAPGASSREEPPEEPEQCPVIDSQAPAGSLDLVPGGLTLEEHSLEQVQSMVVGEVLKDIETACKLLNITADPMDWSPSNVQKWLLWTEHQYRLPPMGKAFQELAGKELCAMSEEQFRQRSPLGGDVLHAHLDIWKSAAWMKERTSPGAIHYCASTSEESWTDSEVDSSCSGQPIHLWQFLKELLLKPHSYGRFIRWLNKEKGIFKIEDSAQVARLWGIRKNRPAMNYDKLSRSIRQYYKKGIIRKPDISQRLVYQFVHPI
Method in brief: as §1

[15] = target: T10, ETV7 (Homo sapiens, UniProt Q9Y603 1-341); settings: protein: recombinant; tags: N-terminal GST; dsDNA, one strand shown
T10 sequence: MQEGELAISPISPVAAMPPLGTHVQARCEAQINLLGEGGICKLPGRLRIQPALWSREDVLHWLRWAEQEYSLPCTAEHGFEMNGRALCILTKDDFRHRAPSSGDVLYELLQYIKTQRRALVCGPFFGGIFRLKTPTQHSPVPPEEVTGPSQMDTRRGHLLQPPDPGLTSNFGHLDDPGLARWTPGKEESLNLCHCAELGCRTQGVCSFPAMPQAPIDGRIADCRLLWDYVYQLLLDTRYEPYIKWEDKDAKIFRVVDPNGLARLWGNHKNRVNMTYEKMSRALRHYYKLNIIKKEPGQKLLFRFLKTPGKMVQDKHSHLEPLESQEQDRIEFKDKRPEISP
Method in brief: as §1

[16] = target: T11, ELF5 (Homo sapiens, UniProt Q9UKW6-2 1-255); settings: protein: recombinant; tags: N-terminal GST; dsDNA, one strand shown
T11 sequence: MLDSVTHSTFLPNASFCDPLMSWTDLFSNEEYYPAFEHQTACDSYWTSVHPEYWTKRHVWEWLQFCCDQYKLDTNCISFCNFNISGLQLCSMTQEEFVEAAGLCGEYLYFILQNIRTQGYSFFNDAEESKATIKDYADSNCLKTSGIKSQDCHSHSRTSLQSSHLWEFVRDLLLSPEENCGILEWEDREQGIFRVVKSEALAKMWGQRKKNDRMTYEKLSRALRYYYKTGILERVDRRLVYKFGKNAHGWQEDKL
Method in brief: as §1

[17] = target: T12, ETV3 (Homo sapiens, UniProt P41162-2 1-143); settings: protein: recombinant; tags: N-terminal GST; dsDNA, one strand shown
T12 sequence: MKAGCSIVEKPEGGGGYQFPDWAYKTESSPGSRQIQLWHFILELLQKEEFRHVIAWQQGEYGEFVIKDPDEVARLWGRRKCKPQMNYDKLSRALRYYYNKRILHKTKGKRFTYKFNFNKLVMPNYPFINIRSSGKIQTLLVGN
Method in brief: as §1

[18] = target: ETV6 (Homo sapiens, UniProt P41212 1-452); settings: protein: recombinant; tags: N-terminal GST; dsDNA, one strand shown
ETV6, sequence (P41212 whole entry): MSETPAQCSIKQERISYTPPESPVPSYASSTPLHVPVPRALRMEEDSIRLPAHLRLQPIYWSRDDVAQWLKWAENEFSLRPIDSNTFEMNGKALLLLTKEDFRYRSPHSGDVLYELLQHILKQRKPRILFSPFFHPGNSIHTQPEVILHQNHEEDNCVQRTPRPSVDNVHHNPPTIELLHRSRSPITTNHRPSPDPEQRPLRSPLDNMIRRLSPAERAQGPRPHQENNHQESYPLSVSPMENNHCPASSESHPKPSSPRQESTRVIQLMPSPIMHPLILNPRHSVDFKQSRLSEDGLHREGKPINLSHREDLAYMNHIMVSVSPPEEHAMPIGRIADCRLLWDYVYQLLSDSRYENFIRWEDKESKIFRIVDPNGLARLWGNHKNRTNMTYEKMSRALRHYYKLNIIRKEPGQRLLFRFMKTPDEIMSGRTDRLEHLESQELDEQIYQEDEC
Method in brief: as §1

## TTATAA
[1]
  binding signal: 1.16 fold enrichment (6-mer frequency, TF over GST control)
[2]
  binding signal: 1.13 fold enrichment (6-mer frequency, TF over GST control)
[3]
  binding signal: 1.79 fold enrichment (6-mer frequency, TF over GST control)
[4]
  binding signal: 1.2 fold enrichment (6-mer frequency, TF over GST control)
[5]
  binding signal: 1.11 fold enrichment (6-mer frequency, TF over GST control)
[6]
  binding signal: 1.14 fold enrichment (6-mer frequency, TF over GST control)
[7]
  binding signal: 1.12 fold enrichment (6-mer frequency, TF over GST control)
[8]
  binding signal: 1.32 fold enrichment (6-mer frequency, TF over GST control)
[9]
  binding signal: 2.9 fold enrichment (6-mer frequency, TF over GST control)
[10]
  binding signal: 1.13 fold enrichment (6-mer frequency, TF over GST control)
[11]
  binding signal: 1.15 fold enrichment (6-mer frequency, TF over GST control)
[12]
  binding signal: 1.19 fold enrichment (6-mer frequency, TF over GST control)
[13]
  binding signal: 1.2 fold enrichment (6-mer frequency, TF over GST control)
[14]
  binding signal: 1.17 fold enrichment (6-mer frequency, TF over GST control)
[15]
  binding signal: 1.21 fold enrichment (6-mer frequency, TF over GST control)
[16]
  binding signal: 1.19 fold enrichment (6-mer frequency, TF over GST control)
[17]
  binding signal: 1.16 fold enrichment (6-mer frequency, TF over GST control)
[18]
  binding signal: 1.19 fold enrichment (6-mer frequency, TF over GST control)
